This is a sample that favours compounds with a hit; in the whole collection about 5.3% have one here.
JMJD2E inh – JMJD2E (human) inhibition; JMJD2E catalytic domain, FDH-coupled NADH fluorescence (FDH is formaldehyde dehydrogenase); 230,000 compounds, 1.6% hits; Potency, µM (titrated, usually from 57.1 µM), without a hit: at the highest dose activity change, negative = inhibition, usual class: inhibitors; B2RXH2; active = well fitted inhibition curve with a large enough effect, not every such curve was filed as active; inconclusive = small, poorly fitted or top-dose-only effect, or another doubt; inactive = no such curve, though single readings can be large or run the other way;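 note: potency is the fitted concentration of half-maximal effect; 0% = wells with enzyme and -100% = buffer wells without enzyme; nearly all actives have a fitted effect of over 50% in size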
Target sequence (B2RXH2 1-337 limits assumed): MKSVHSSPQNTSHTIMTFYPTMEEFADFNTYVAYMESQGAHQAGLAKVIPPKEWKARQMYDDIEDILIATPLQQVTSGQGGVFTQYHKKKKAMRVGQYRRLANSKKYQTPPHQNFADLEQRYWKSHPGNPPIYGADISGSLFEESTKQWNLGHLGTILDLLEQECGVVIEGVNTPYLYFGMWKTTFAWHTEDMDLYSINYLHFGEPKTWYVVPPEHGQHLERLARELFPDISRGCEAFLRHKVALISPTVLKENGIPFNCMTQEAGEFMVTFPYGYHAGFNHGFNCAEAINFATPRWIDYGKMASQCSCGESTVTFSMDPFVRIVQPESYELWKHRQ
Tau FP inhib – blocks human tau fibril formation measured by polarization; Potency, µM (highest dose often 57.7 µM), for inactives: at the top dose activity, negative = inhibition, hits mostly inhibitors; 280,000 compounds, 0.39% hits; AID 1468; K18 P301L tau heparin fibrillization, Alexa594 FP, 6 h; note: potency is the fitted concentration of half-maximal effect; nearly all actives have a fitted effect of over 55% in size
Target sequence (P10636 561-689 P618L limits assumed): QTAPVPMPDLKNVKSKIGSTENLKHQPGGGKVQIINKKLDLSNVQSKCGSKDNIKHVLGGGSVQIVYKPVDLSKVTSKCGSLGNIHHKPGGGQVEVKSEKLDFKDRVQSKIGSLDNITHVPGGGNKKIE
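FP of Alexa 594-tau after heparin (20 uM) induction. Substrate: human K18 P301L, 15 uM unlabeled, 0.24 uM labeled. Buffer 100 mM sodium acetate pH 7. 6 hr, 37 C.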
Sfp PPTase inh – blocks B. subtilis Sfp PPTase activity | 310,000 compounds, 3.5% hits | AID 1490 | Biochemical Sfp PPTase activity, qHTS | Q9F4F7 | Potency, µM, for inactives: largest response in the series, negative = inhibition, usual class: inhibitors;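 note: the enzyme is Sfp with the accession as filed and its product quenches rhodamine fluorescence; potency is the fitted concentration of half-maximal effect; 0% = enzyme reaction without inhibitor and -100% = no enzyme wells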
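With Hepes-Na pH 7.6 buffer containing 10 mM MgCl2, Sfp (15 nM) modified BHQ-2-YbbR (12.5 uM) using rhodamine-CoA (5 uM). Two reads 30 minutes apart at 525/598 nm yielded each well's rate.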
Tau fibril ThT – blocks human tau fibril formation measured by thioflavin T | P10636 | 270,000 compounds, 2.1% hits | Potency, µM (titrated, usually from 57.4 µM), for inactives: at the top dose activity, negative = inhibition, most hits filed as inhibitors | recombinant tau K18 P301L, heparin-induced fibrillization, ThT fluorescence; note: potency is the fitted concentration of half-maximal effect; nearly all actives have a fitted effect of over 55% in size
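ThT emission at 510 nm, taken 1 hr after adding 30 uM dye, quantifies aggregates formed when 20 uM heparin acts on human tau K18 P301L for 6 hr at 37 C.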
Coupling enz – counter-screen for Giardia aldolase inhibitors: coupling enzyme system; activity change, negative = inhibition, % at 58.2 µM, hits read low; 290,000 compounds, 0.67% hits; coupling enzyme system counterscreen, AmpLite Red fluorescence; in the data active = activity change below about -30%
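Counterscreen lacking aldolase: glyceraldehyde-3-phosphate coupling-enzyme reagent preincubated 10 min at RT with compound (at 57.5 uM final), then substrate/coupling system with AmpLite Red added; fluorescence read at 525/598 nm after 20 min RT.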
Tau fluor cs – counter-screen for tau fibril formation inhibitors. Potency, µM (top dose mostly 57.7 µM), without a hit: top-dose activity change, negative = decrease. 280,000 compounds, 0.93% hits. tau K18 P301L Alexa594 fluorescence, heparin fibrillization; note: potency is the fitted concentration of half-maximal effect; nearly all actives have a fitted effect of over 55% in size
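Human tau K18 P301L (15 uM unlabeled, 0.24 uM Alexa 594-labeled) in 100 mM sodium acetate pH 7 with 20 uM heparin, 6 hr at 37 C. ThT 30 uM added, 1 hr ambient; Alexa 594 FP and total fluorescence read at 555/632 nm.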
Active calls of the source: *; ? = inconclusive; / = no result given; [ ] = dose if it differs, or a comment. Unless noted, calls come from the whole dose curve; as a rule, active = well fitted curve in the direction sought with a large enough effect; inconclusive = small, poorly fitted or top-dose-only effect, or another doubt; inactive = no such curve, though single readings can be large; an effect the other way counts as inactive or inconclusive. Unless noted, % is set by controls: 0 for no effect and ±100 for the full control effect.

SMILES	JMJD2E inh	Tau FP inhib	Sfp PPTase inh	Tau fibril ThT	Coupling enz	Tau fluor cs
Cc1ccc(Nc2nc(N)c([N+](=O)[O-])c(NCc3ccco3)n2)cc1	?	?	-4%	?	2	?
c1ccc(-c2nnc3sc(-c4csc5c4CCCC5)nn23)cc1	-6%	?	6.3µM*	?	-1	-20%
CCc1ccc2c(O)c3c(cc2c1C(=O)OC)C(=O)c1c(O)ccc(O)c1C3=O	2.8µM*	?	-27%	3.2µM*	-17	?
Cc1cccc(-n2ccc(=O)c(C(=O)O)n2)c1	/	/	10%	/	0	/
Clc1ccc(/C=N/NC2=Nc3cccc4cccc2c34)cc1	8%	12%	6%	2.8µM*	-4	-23%
O=C(Nc1cc(Cl)cc(Cl)c1)c1ccc(F)c(S(=O)(=O)NC2CCCCC2)c1	/	7.1µM*	/	5%	/	?
CN1CCc2c(sc3c2C(=O)NC(c2ccc(OC(=O)c4ccc(C(C)(C)C)cc4)cc2)N3)C1 (stereo unspecified)	/	-9%	/	?	/	-19%
Cc1cc(C)cc(NC(=O)CC(C)n2nc(C)cc2C)c1 (stereo unspecified)	/	-13%	/	2%	/	-8%
Cc1ccc(S(=O)(=O)Nc2ccc(-c3ccc(N4CCCCCC4)nn3)cc2)cc1C	/	-4%	/	-10%	/	-24%
CCCSc1ncc(Cl)c(C(=O)Nc2sc3c(c2C(N)=O)CCCC3)n1	/	-8%	/	-7%	/	-12%
CCOC(=O)NCCOc1ccc(Oc2ccccc2)cc1	/	/	-4%	/	-2	/
CC1C(=O)Nc2ccccc2N1C(=O)C1CC1 (stereo unspecified)	8%	-5%	12%	-12%	0	-16%
COc1ccc2c(=O)c3c(=O)n(Cc4ccco4)c(-c4ccccc4)nc3oc2c1	-10%	-3%	32µM*	?	3	-10%
O=C(Nc1ccc(O)cc1)/C(=C\C=C\c1ccccc1)NC(=O)c1ccccc1	-16%	-6%	19%	?	-1	18µM*[quencher]
Cc1ncc(CO)c(/C=N/NC(=O)c2ccc(Br)cc2)c1O	?	6%	25%	-9%	1	-3%
Cc1cc(-c2ccc(S(=O)(=O)Nc3ccc(Cl)cc3C)cc2)on1	/	?	/	4%	/	?
O=C(Cn1c(=O)n(Cc2ccco2)c(=O)c2cc(Cl)ccc21)NCC1CCCO1 (stereo unspecified)	-7%	-3%	40µM*	-3%	1	-6%
O=C(O)C1CSC(c2ccncc2)N1 (stereo unspecified)	-14%	?	-70%	?	2	-11%
Cc1onc(C(=O)Nc2c(C)n(C)n(-c3ccccc3)c2=O)c1[N+](=O)[O-]	?	-12%	79µM*	/	-31*	?
COc1ccc(-n2nc(C(=O)N3CCCCC3)c3c4ccccc4n(C)c3c2=O)cc1Cl	/	-12%	/	3%	/	-13%
NC(=O)[C@@H]1CCCNc2c(I)cc([N+](=O)[O-])cc2C(=O)N[C@@H](CCCN=C(N)N)C(=O)N[C@@H](CCCN=C(N)N)C(=O)N1	4%	-11%	-5%	28µM*	-15	?
O=C(O)c1cccc(NC2=C(N3CCOCC3)C(=O)c3ccccc3C2=O)c1	?	?	-8%	32µM*	-29	?
COC(=O)C1CCN(C(=O)Cc2c(OC)ccc3cc(Br)ccc23)CC1	-3%	-3%	56µM*	5%	-7	-5%
Cc1cccnc1NC(=S)Nc1ccc(Cl)c(Cl)c1	-26%	?	14µM*	-8%	4	?
CCOc1ccc(C2c3c(oc4ccc(C)cc4c3=O)C(=O)N2c2nc(C)c(C)s2)cc1OC (stereo unspecified)	/	-2%	/	-5%	/	-3%
SMILES	JMJD2E inh	Tau FP inhib	Sfp PPTase inh	Tau fibril ThT	Coupling enz	Tau fluor cs
COC(=O)N[C@@H](/C=C/c1ccccc1)/C(C(=O)OC)=C(\C)NCc1ccccc1	2%	-2%	-9%	-9%	-1	-6%
CC(=O)Nc1ccc(S(=O)(=O)N2CCc3nc(COc4ccccc4)c4c(c3C2)CO[C@@H](C)C4)cc1	3%[11.4 µM]	-2%[11.6 µM]	23%	-1%[11.5 µM]	0	-3%[11.6 µM]
COc1ccc(Br)cc1CNC(=O)CCCn1c(=O)c2cccn2c2ccccc21	/	-11%	/	?	/	10%
COc1ccccc1N1CCN(c2ncnc3c2c(-c2ccccc2)cn3-c2cccc(C)c2)CC1	/	6%	/	-11%	/	-7%
O=C(Cc1ccccc1)N/N=C/c1cccc([N+](=O)[O-])c1	-3%	0%	14%	-10%	-6	-12%
Cc1ccc(-c2ccc(/C=C3/NC(=O)NC3=O)o2)cc1[N+](=O)[O-]	-2%	?	?	?	0	-27%
Cc1ccc(Cl)c2sc(NC(=O)CS(=O)(=O)c3ccc(Cl)cc3)nc12	/	11µM*	/	1%	/	?
COc1ccc(CCNC(=O)CSc2nnnn2-c2cccc(C(C)=O)c2)cc1OC	/	-6%	/	-7%	/	-13%
Cc1cc(N/N=C/c2ccc(N(C)C)cc2)nc(NCc2ccccc2)n1	?	4%	20µM*	4µM*	2	7.9µM*[quencher]
CCCCCCCCCCCCCCCCOCC(CO)OC(C)=O (stereo unspecified)	-2%	-1%	13%	-11%	-1	2%
CC(=O)c1sc(N/N=C\c2ccccc2O)nc1C	28µM*	7%	13%	?	1	?
O=c1c2cc3c(cc2[nH]c(=S)n1Cc1ccco1)OCO3	3%	0%	20µM*	-19%	4	-11%
O=C1CCCN1CCCNC(=S)Nc1ccc(Nc2ccccc2)cc1	-2%	1%	56µM*	?	8	?
Cc1cc(C)c(C)c(OCCOCCN2CCN(C)CC2)c1	2%	-5%	1%	9%	2	5%
COC(=O)[C@@H](N)Cc1ccc(O)c(O)c1	13µM*	-8%	56µM*	?	/	-21%
COc1ccc2c(c1)O[C@H](c1ccc3c(c1)OCO3)[C@@H](OC(=O)NS(=O)(=O)c1ccc(C)cc1)C2=O	1%	11%	13%	-4%	2	2%
COc1cc(-c2ccc(-[n+]3nc(-c4ccccc4)nn3-c3ccc([N+](=O)[O-])cc3)c(OC)c2)ccc1-[n+]1nc(-c2ccccc2)nn1-c1ccc([N+](=O)[O-])cc1	/	/	8%	/	/	/
O=C(O)c1cccc(NN=C2c3ccccc3-c3ccccc32)c1	3%	11%	13%	?	9	?
CC(=O)Nc1cccc(-c2csc(NCc3ccco3)n2)c1	?	8%	45µM*	?	-1	?
CCc1ccc2nc(N(CCCN(C)C)C(=O)c3ccc(S(=O)(=O)N(C)C4CCCCC4)cc3)sc2c1	/	/	45µM*	/	/	/
